Compounds without any hit were thinned out: in the full panel of roughly 79,000, 15% have a hit. Unmarked numbers belong to inactive results. The source made the active and inactive calls. Cut-off read from the data, not from the text of the source: active = growth inhibition above about 70%; inactive = the rest.
Assays:
[1] = NCI Yeast Anticancer Drug Screen. Data for the rad52 strain (AID 147);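 note: 0% = growth of vehicle-treated control cultures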; settings: S. cerevisiae rad52 mutant growth inhibition, stronger effect = higher value
Summary of the method: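 Read-out: growth inhibition versus vehicle-treated controls. Cells were a DNA repair-deficient yeast strain treated with compounds.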

[2] = NCI Yeast Anticancer Drug Screen. Data for the wt1 strain (AID 149);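 note: 0% = growth of vehicle-treated wt1 cultures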; settings: S. cerevisiae wt1 strain (SPY 50644) growth inhibition, stronger effect = higher value
Summary of the method: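 wt1 yeast, compound-treated; % growth inhibition vs vehicle control.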

[3] = NCI Yeast Anticancer Drug Screen. Data for the rad50EPP+ strain (AID 151);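 note: 0% = growth of vehicle-treated control cultures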; settings: S. cerevisiae rad50 mutant strain, stronger effect = higher value
Summary of the method: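 Growth inhibition read against vehicle controls in rad50EPP+ yeast, a strain altered in DNA damage repair, after compound exposure.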

[4] = NCI Yeast Anticancer Drug Screen. Data for the mgt1 strain (AID 153); settings: S. cerevisiae mgt1 mutant growth inhibition, stronger effect = higher value
Summary of the method: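 mgt1 yeast grown with test compound; read-out is growth inhibition versus vehicle-treated cultures.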

[5] = NCI Yeast Anticancer Drug Screen. Data for the rad50 strain (AID 155);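 note: 0% = growth of vehicle-only cultures of the same strain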; settings: S. cerevisiae rad50 strain growth inhibition, stronger effect = higher value
Summary of the method: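 Genetically altered yeast (DNA repair pathway); compound treatment; growth inhibition vs vehicle ctrl.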

[6] = NCI Yeast Anticancer Drug Screen. Data for the mec2-1 strain (AID 157); settings: S. cerevisiae mec2-1 strain, stronger effect = higher value
Summary of the method: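 Yeast mec2-1 mutant treated with compound. Readout: growth inhibition vs vehicle controls.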

[7] = NCI Yeast Anticancer Drug Screen. Data for the rad14 strain (AID 159);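 note: 0% = growth of vehicle-treated control cultures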; settings: S. cerevisiae rad14 strain growth inhibition, stronger effect = higher value
Summary of the method: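 Test compounds were applied to a repair-deficient yeast strain. Its growth was then compared with that of cultures given vehicle alone, and inhibition was expressed relative to those controls.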

[8] = NCI Yeast Anticancer Drug Screen. Data for the sgs1 mgt1 strain (AID 161);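 note: 0% = growth of cultures given vehicle only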; settings: S. cerevisiae sgs1 mgt1 strain, stronger effect = higher value
Summary of the method: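 Genetically altered yeast, compound exposure, growth inhibition relative to vehicle.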

[9] = NCI Yeast Anticancer Drug Screen. Data for the CLN2oe strain (AID 163);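 note: 0% = growth of vehicle-only control cultures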; settings: S. cerevisiae CLN2oe strain, stronger effect = higher value
Summary of the method: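 Read-out: yeast growth inhibition, expressed relative to vehicle-only controls. The strain bears an engineered cell-cycle alteration.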

[10] = NCI Yeast Anticancer Drug Screen. Data for the cln2 rad14 strain (AID 165);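 note: 0% = growth equal to vehicle treated cultures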; settings: S. cerevisiae cln2 rad14 strain, stronger effect = higher value
Summary of the method: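 cln2 rad14 yeast strain; compound exposure; growth inhibition read vs vehicle controls.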

[11] = NCI Yeast Anticancer Drug Screen. Data for the bub3 strain (AID 167); settings: S. cerevisiae bub3 mutant strain, stronger effect = higher value
Summary of the method: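 Yeast carrying a defined mutation is treated with each compound, and growth is compared with that of vehicle-exposed cells to give inhibition.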

[12] = NCI Yeast Anticancer Drug Screen. Data for the wt2 strain (AID 169);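 note: 0% = growth of vehicle-treated yeast cultures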; settings: S. cerevisiae wt2 strain growth inhibition, stronger effect = higher value
Summary of the method: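 Read-out: growth inhibition versus vehicle-treated control cultures after compound exposure of the yeast strain.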

[13] = NCI Yeast Anticancer Drug Screen. Data for the mlh1 strain (AID 171);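 note: 0% = growth of vehicle-treated control cultures of the same strain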; settings: S. cerevisiae mlh1 strain growth inhibition, stronger effect = higher value
Summary of the method: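 Read-out: growth inhibition versus vehicle controls. Strain: engineered yeast with a defined DNA repair or cell cycle defect, compound-treated.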

[14] = NCI Yeast Anticancer Drug Screen. Data for the sgs1 strain (AID 173);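 note: 0% = growth of vehicle-only control cultures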; settings: S. cerevisiae sgs1 mutant, stronger effect = higher value
Summary of the method: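 Read-out: yeast growth inhibition relative to vehicle controls, following compound exposure of a strain with a defined DNA repair/cell cycle alteration.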

[15] = NCI Yeast Anticancer Drug Screen. Data for the mlh1 rad18 strain (AID 175); settings: S. cerevisiae mlh1 rad18 strain growth inhibition, stronger effect = higher value
Summary of the method: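 Yeast w/ defined DNA-repair lesions; compound exposure; growth vs vehicle controls → % inhibition.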

[16] = NCI Yeast Anticancer Drug Screen. Data for the rad18 strain (AID 177); settings: S. cerevisiae rad18 mutant growth inhibition, stronger effect = higher value
Summary of the method: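 Readout: growth inhibition vs vehicle controls. Cells: genetically altered yeast strain, DNA repair defect.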

[17] = at 5.0 µM (retest, dose inferred, filed as 0.5)
[18] = at 50.0 µM (retest, dose inferred, filed as 5.0)

CCCCCCCN1C(=O)c2ccccc2C1=O
growth inhibition ([1]; at 1.2 µM): -1%
growth inhibition ([1]; at 3.7 µM): -1%
growth inhibition ([1]; at 11.0 µM): -3%
growth inhibition ([1]; at 33.0 µM): 11%
growth inhibition ([1]; at 100.0 µM): 28%
growth inhibition ([2]; at 1.2 µM): 0%
growth inhibition ([2]; at 3.7 µM): -1%
growth inhibition ([2]; at 11.0 µM): -1%
growth inhibition ([2]; at 33.0 µM): -1%
growth inhibition ([2]; at 100.0 µM): 0%
growth inhibition ([3]; at 1.2 µM): 0%
growth inhibition ([3]; at 3.7 µM): -1%
growth inhibition ([3]; at 11.0 µM): 8%
growth inhibition ([3]; at 33.0 µM): 25%
growth inhibition ([3]; at 100.0 µM): 35%
growth inhibition ([4]; at 1.2 µM): -7%
growth inhibition ([4]; at 3.7 µM): -6%
growth inhibition ([4]; at 11.0 µM): -5%
growth inhibition ([4]; at 33.0 µM): 9%
growth inhibition ([4]; at 100.0 µM): 31%
growth inhibition ([5]; at 1.2 µM): -2%
growth inhibition ([5]; at 3.7 µM): 5%
growth inhibition [5, 17]: -17%
growth inhibition ([5]; at 11.0 µM): 7%
growth inhibition ([5]; at 33.0 µM): 26%
growth inhibition [5, 18]: 3%
growth inhibition ([5]; at 50.0 µM): 83.9% (active)
growth inhibition ([5]; at 100.0 µM): 22%
growth inhibition ([6]; at 1.2 µM): -5%
growth inhibition ([6]; at 3.7 µM): -8%
growth inhibition [6, 17]: -10%
growth inhibition ([6]; at 11.0 µM): -27%
growth inhibition ([6]; at 33.0 µM): -6%
growth inhibition [6, 18]: 11%
growth inhibition ([6]; at 50.0 µM): 53.2%
growth inhibition ([6]; at 100.0 µM): -11%
growth inhibition ([7]; at 1.2 µM): -1%
growth inhibition ([7]; at 3.7 µM): -10%
growth inhibition ([7]; at 11.0 µM): 4%
growth inhibition ([7]; at 33.0 µM): 13%
growth inhibition ([7]; at 100.0 µM): 2%
growth inhibition [8, 17]: -14%
growth inhibition [8, 18]: 19%
growth inhibition ([8]; at 50.0 µM): 67.8%
growth inhibition ([9]; at 1.2 µM): -1%
growth inhibition ([9]; at 3.7 µM): -2%
growth inhibition ([9]; at 11.0 µM): -4%
growth inhibition ([9]; at 33.0 µM): -6%
growth inhibition ([9]; at 100.0 µM): -11%
growth inhibition [10, 17]: -7%
growth inhibition [10, 18]: -8%
growth inhibition ([10]; at 50.0 µM): 30.6%
growth inhibition ([11]; at 1.2 µM): 3%
growth inhibition ([11]; at 3.7 µM): -4%
growth inhibition [11, 17]: -17%
growth inhibition ([11]; at 11.0 µM): 28%
growth inhibition ([11]; at 33.0 µM): 36%
growth inhibition [11, 18]: 34%
growth inhibition ([11]; at 50.0 µM): 73.8% (active)
growth inhibition ([11]; at 100.0 µM): 37%
growth inhibition ([12]; at 1.2 µM): -2%
growth inhibition ([12]; at 3.7 µM): -1%
growth inhibition ([12]; at 11.0 µM): 0%
growth inhibition ([12]; at 33.0 µM): 11%
growth inhibition ([12]; at 100.0 µM): 45%
growth inhibition ([13]; at 1.2 µM): -12%
growth inhibition ([13]; at 3.7 µM): -6%
growth inhibition ([13]; at 11.0 µM): -19%
growth inhibition ([13]; at 33.0 µM): -19%
growth inhibition ([13]; at 100.0 µM): 1%
growth inhibition ([14]; at 1.2 µM): 0%
growth inhibition ([14]; at 3.7 µM): -1%
growth inhibition ([14]; at 11.0 µM): 2%
growth inhibition ([14]; at 33.0 µM): 14%
growth inhibition ([14]; at 100.0 µM): 44%
growth inhibition [15, 17]: -31%
growth inhibition [15, 18]: 56%
growth inhibition ([15]; at 50.0 µM): 86.6% (active)
growth inhibition ([16]; at 1.2 µM): -1%
growth inhibition ([16]; at 3.7 µM): -5%
growth inhibition ([16]; at 11.0 µM): -1%
growth inhibition ([16]; at 33.0 µM): 13%
growth inhibition ([16]; at 100.0 µM): 28%

— PubChem BioAssay (NCI)
